Hits are enriched below; roughly 11% of the tested compounds scored in any of these assays.
JMJD2A Tudor – JMJD2A Tudor domain (human) inhibition | AlphaScreen JMJD2A-Tudor / H3K4me3 peptide binding | Potency, µM (highest dose often 114 µM), for the others: top-dose activity change, negative = inhibition, usual class: inhibitors | 4.4% of 390,000 active | AID 504339; also: % is scaled to controls: 0 for no effect and ±100 for the full control effect; nearly all actives have a fitted effect of over 50% in size
PLK1 PBD inh – PLK1 (human) polo-box domain binding inhibition; Plk1 PBD binding of FITC phosphopeptide, fluorescence polarization; Potency, µM, without a hit: max response, negative = inhibition, actives largely listed as inhibitors; 2.8% of 360,000 active; P53350; AID 720504; also: series mostly up to about 57 µM; % is scaled to controls: 0 for no effect and ±100 for the full control effect; nearly all actives have a fitted effect of over 65% in size
BAZ2B inh – blocks human BAZ2B. Q9UIF8. AlphaScreen BAZ2B-H3K14Ac peptide displacement. Potency, µM (highest dose often 114 µM), without a hit: top-dose activity change, negative = inhibition, most hits filed as inhibitors. 4.4% of 360,000 active; also: % is scaled to controls: 0 for no effect and ±100 for the full control effect; nearly all actives have a fitted effect of over 60% in size
Target sequence (Q9UIF8 whole entry, looked up): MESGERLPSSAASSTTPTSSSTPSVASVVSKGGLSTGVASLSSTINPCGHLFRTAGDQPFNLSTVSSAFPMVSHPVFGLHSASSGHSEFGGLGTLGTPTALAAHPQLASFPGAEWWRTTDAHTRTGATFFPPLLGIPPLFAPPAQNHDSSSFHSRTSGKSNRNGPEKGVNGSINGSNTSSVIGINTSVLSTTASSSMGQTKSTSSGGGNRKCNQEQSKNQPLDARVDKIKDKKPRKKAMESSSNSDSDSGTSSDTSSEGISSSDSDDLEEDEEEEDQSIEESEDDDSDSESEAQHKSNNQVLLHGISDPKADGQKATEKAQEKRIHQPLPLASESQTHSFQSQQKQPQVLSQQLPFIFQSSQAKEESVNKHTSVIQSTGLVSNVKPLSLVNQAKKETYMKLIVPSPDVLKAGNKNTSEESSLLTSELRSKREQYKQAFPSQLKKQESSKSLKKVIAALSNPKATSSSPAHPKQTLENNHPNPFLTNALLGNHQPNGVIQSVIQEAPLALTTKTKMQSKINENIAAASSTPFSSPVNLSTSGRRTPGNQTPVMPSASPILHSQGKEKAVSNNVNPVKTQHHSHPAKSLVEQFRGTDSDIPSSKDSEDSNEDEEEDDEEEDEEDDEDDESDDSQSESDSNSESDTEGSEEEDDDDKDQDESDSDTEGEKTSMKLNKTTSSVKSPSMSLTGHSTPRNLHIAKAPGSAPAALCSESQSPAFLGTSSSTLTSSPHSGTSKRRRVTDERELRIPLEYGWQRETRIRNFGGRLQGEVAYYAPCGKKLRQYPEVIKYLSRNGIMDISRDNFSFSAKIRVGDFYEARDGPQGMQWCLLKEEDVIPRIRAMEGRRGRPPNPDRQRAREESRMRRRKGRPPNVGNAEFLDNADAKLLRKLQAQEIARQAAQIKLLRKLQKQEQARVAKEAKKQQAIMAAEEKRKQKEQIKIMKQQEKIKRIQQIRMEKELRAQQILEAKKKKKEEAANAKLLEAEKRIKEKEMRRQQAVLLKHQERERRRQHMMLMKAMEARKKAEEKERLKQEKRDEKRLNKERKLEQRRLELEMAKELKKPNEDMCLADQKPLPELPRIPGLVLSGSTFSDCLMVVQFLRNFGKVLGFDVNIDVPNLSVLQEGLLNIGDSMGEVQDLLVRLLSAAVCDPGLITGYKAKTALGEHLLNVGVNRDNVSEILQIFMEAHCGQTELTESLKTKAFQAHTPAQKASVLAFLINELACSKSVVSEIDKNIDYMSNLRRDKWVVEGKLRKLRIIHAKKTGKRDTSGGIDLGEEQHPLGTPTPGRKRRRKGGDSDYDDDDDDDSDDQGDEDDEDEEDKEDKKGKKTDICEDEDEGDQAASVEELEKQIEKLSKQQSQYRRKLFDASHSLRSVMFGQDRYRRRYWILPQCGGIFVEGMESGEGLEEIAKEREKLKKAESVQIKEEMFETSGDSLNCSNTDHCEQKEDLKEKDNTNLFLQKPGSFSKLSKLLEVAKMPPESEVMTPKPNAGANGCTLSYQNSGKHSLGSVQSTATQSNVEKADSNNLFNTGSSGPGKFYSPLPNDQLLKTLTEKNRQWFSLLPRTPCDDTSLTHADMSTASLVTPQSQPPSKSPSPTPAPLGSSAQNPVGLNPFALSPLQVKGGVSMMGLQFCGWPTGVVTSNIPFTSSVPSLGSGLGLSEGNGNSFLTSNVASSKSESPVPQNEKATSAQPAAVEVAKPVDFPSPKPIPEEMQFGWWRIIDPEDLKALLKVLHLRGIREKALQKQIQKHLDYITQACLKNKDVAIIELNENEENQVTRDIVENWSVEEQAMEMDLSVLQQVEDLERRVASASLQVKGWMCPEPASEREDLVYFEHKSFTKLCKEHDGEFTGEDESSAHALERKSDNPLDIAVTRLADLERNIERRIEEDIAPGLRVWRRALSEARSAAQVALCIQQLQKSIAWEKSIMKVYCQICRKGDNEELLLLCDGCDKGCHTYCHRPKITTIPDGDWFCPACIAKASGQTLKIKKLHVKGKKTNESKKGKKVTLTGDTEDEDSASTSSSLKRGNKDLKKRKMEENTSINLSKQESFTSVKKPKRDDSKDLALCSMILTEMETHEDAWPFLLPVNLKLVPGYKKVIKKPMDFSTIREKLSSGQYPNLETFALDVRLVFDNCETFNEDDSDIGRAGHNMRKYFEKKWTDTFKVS
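In this displacement format the biotinylated H3(5-23) peptide acetylated at Lys14 serves as ligand at 50 nM, with BAZ2B at 50 nM in PBS pH 7.4 containing 0.01% Tween-20. Donor and acceptor beads are 10 ug/mL final.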
G9a block – blocks human histone lysine methyltransferase G9a | Q96KQ7 | G9a H3K9 monomethylation, AlphaScreen, 2 h | Potency, µM (top dose mostly 102 µM), for inactives: top-dose activity, negative = inhibition, most hits filed as inhibitors | 8.8% of 350,000 active; also: % is scaled to controls: 0 for no effect and ±100 for the full control effect; nearly all actives have a fitted effect of over 75% in size
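G9a (20 nM) was preincubated 15 min with compound, then reacted 2 h at room temperature with 500 nM biotin-H3K9 peptide and 20 µM SAM. Monomethyl-H3K9 detected by AlphaScreen using anti-H3K9me1 antibody.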
HP1b binding inh – HP1-beta chromodomain-methylated histone interaction inhibition | P83916 | AlphaScreen HP1-beta / biotin-H3K9me3 peptide binding | Potency, µM (top dose mostly 114 µM), inactives show at the top dose activity change, negative = inhibition, usual class: inhibitors | 0.56% of 390,000 active | AID 540317; also: nearly all actives have a fitted effect of over 70% in size
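HP1-beta protein (50 nM final) preincubated 30 min at room temperature with biotinylated H3(1-18)K9me3 peptide (50 nM) in PBS pH 7.4, 0.01% Tween-20, then compound added for 30 min. AlphaScreen streptavidin donor/nickel chelate acceptor beads (10 ug/mL final), 30 min dark, luminescence read.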
VDR inhibitor – vitamin D3 receptor (human) inhibition | P11473 | VDR-SRC2-3 peptide fluorescence polarization, 2 h | Potency, µM, without a hit: max response, negative = inhibition, usual class: inhibitors | 0.93% of 400,000 active | AID 504847; also: % is scaled to controls: 0 for no effect and ±100 for the full control effect
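The screen uses fluorescence polarization to detect compounds that interfere with recruitment of the SRC2-3 coactivator peptide to VDR; plates are read after 2 h at room temperature.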
* = called active by the depositor; ? = inconclusive; / = no result shown; ! = a repeat was not active; [ ] = dose if it differs, or a comment. Calls follow the shape of the dose curve; as a rule, active = well fitted curve in the direction sought with a large enough effect; inconclusive = small, poorly fitted or top-dose-only effect, or another doubt; inactive = no such curve, though single readings can be large; an effect the other way counts as inactive or inconclusive. Potency is read from the fitted curve at half-maximal effect.

SMILES	JMJD2A Tudor	PLK1 PBD inh	BAZ2B inh	G9a block	HP1b binding inh	VDR inhibitor
Cc1nc2ccccn2c(=O)c1CCN1CCC(C(=O)c2ccc(F)cc2)CC1	-3.4%	-2.0%	7.7%	12.8%[59 µM]	41.5%	0.8%
Clc1ccc(CN2CCC(Cc3ccccc3)CC2)cc1	20µM*	-14.0%	31.6µM*	4.47µM*	?	2.7%
O=C(NCc1cccs1)c1ccc(S(=O)(=O)N2CCCCC2)cc1	?	13.4µM*	-10.5%	2.7%	-19.7%	?
CCCSCCCNC(=O)Cn1c(-c2cccs2)cc2ccccc21	-24.8%	/	0.2%	2.9%[59 µM]	16.7%	1.7%
O=C(NCCCN1CCOCC1)/C(=C/c1cccs1)NC(=O)c1ccccc1	3.9%	4.0%	0.2%	5.6%[59 µM]	17.2%	-0.1%
CCCN1C(=O)/C(=C/c2ccc(C)o2)SC1=Nc1ccc(OCC)cc1	?	-8.5%	?	?	-14.3%	2.0%
CN(C)CCN1C(=O)C(O)=C(C(=O)c2cc3ccccc3o2)C1c1ccccn1 (stereo unspecified)	/	/	12.0%	?	/	/
O=C1CCC(C(=O)N2CCCC(Nc3ccc(F)cc3)C2)=NN1 (stereo unspecified)	-4.2%	-13.4%	-4.7%	15.3%	29.5%	-11.3%
COc1ccc(/C(O)=C2/C(=O)C(=O)N(CC3CCCO3)C2c2ccc(O)c(OC)c2)cc1 (stereo unspecified)	-26.1%	-17.0%	-6.1%	50.1µM*	-17.9%	18.3%
CSc1ccc(C(=O)c2[nH]c(=O)[nH]c2C)cc1	-23.0%	?	-1.0%	10.6µM*!	11.2%	?
O=C(O/N=C1/CCCc2occc21)c1ccc(F)cc1	?	11.9µM*	-14.1%	-11.2%	2.8%	?
Fc1ccc(-c2ccc(CNCc3ccccn3)o2)cc1	50.1µM*	4.4%	50.1µM*	39.8µM*	15.0%	-11.3%
CCC(Oc1ccccc1)C(=O)N1CCN(Cc2cc(=O)n3nc(-c4cccc(C)c4)sc3n2)CC1 (stereo unspecified)	-17.5%	/	-5.9%	0.3%[59 µM]	20.3%[57 µM]	0.4%
O=C1ON=C(c2ccc(Cl)c([N+](=O)[O-])c2)/C1=C/c1cccc([N+](=O)[O-])c1O	20µM*	-3.8%	5.7%	?	6.9%	12.6%
C=CCS/C(N)=N\N=C\c1cc(Br)cc([N+](=O)[O-])c1O	-36.0%	-13.5%	?	50.1µM*	-9.1%	-7.0%
COc1ccc(CCNC(=O)CCc2c(C)c3cc4c(C)coc4cc3oc2=O)cc1	-12.5%	/	-1.7%	-6.4%[59 µM]	22.4%	17.8%
COC(=O)C(C)Sc1nnc2n(-c3cccc(C)c3)c(=O)c3c4c(sc3n12)CCCC4 (stereo unspecified)	-22.1%	5.6%	2.7%	25.1µM*	31.5%	-3.7%
Cc1cccc(NC(=O)CN2C(=O)COc3ccc(S(=O)(=O)Nc4ccccc4)cc32)c1C	-1.0%	/	-7.9%	-27.2%[59 µM]	19.5%	15.7%
COc1ccc(Cl)cc1NC(=O)CSc1nnc(CNC(=O)c2ccco2)o1	-3.3%	-6.4%	7.5%	9.1%	30.7%	-6.4%
COC(=O)C1=C(C)N(CCCC(=O)O)C(=O)NC1c1cc2c(cc1[N+](=O)[O-])OCO2 (stereo unspecified)	35.5µM*	-22.4%	?	7.94µM*	-10.4%	-10.4%
COC(=O)C1=C(C)N(Cc2ccccc2)C(=NCCCCO)N[C@H]1c1ccccc1	?	6.7%	?	79.4µM*!	12.0%	-16.5%
O=C(C1=C(O)C(=O)N(CC2CCCO2)C1c1ccccc1F)c1ccco1 (stereo unspecified)	-16.6%	-8.4%	-10.7%	39.8µM*	11.7%	-7.9%
CCCCC/C=C\C\C=C/C=C/C=C/[C@@H](SC[C@H](NC(=O)CC[C@H](N)C(=O)O)C(=O)NCC(=O)O)[C@@H](O)CCCC(=O)O	/	/	/	2.7%[59 µM]	/	2.5%
O=C1C(=O)N(c2nccs2)C(c2ccccc2F)/C1=C(\O)c1ccc2c(c1)OCCO2 (stereo unspecified)	?	-18.5%	50.1µM*	-11.0%[0.0925 µM]	0.0%	-3.8%
COc1ccc(-c2nc(C)c(CCNC(=O)C(=O)Nc3ccccc3C#N)s2)cc1OC	-12.9%	/	2.1%	2.0%[59 µM]	19.5%[57 µM]	17.8%
SMILES	JMJD2A Tudor	PLK1 PBD inh	BAZ2B inh	G9a block	HP1b binding inh	VDR inhibitor
CC1=C(C(=O)Nc2ccccc2)C(C(C)C)n2nc(SCc3ccccc3C)nc2N1 (stereo unspecified)	-3.8%	/	0.3%	20.8%[59 µM]	33.3%	11.9%
Clc1cccc(CN2CCN(Cc3ccco3)CC2)c1	1.78µM*	8.2%	17.8µM*	7.94µM*	20µM*	7.4%
CC(=C\c1ccccc1)/C=C1/SC(=S)N(C(C(=O)O)C(C)C)C1=O (stereo unspecified)	?	29.9µM*	70.8µM*	35.5µM*	?	?
COc1cc(/C=C2\SC(=S)N(NC(=O)c3ccc(O)cc3)C2=O)ccc1O	?	41.8%	39.8µM*	-47.1%[12.7 µM]	56.2µM*	-16.3%
CCOC(=O)Nc1sc(=S)n(C)c1C	-8.6%	-22.7%	8.8%	12.6µM*	-7.2%	13.7%
CN(Cc1nc2ccccc2c(=O)[nH]1)Cc1nc2ccsc2c(=O)[nH]1	79.4µM*	1.6%	39.8µM*	24.5%	13.7%	-19.4%
COc1ccc(-n2nc(C(=O)NCC(=O)NCCC3=CCCCC3)c3ccccc3c2=O)cc1OC	-12.9%	-2.9%	2.7%	50.1µM*	-7.8%	4.3%
Cc1ccc[n+](CC(=O)c2ccc(Br)cc2)c1	-11.8%	-10.7%	4.8%	-3.6%[59 µM]	38.0%	-9.2%
Cc1nc(-c2ccc(S(=O)(=O)NCc3ccc(N(C)C)cc3)cc2)co1	50.1µM*	/	39.8µM*	?	-8.2%[57 µM]	3.5%
Cc1ccc(CN(Cc2ccco2)C(=O)COc2cccc(C)c2C)o1	?	/	9.3%	-3.0%[59 µM]	29.0%	4.3%
CN1C(=O)/C(=C2\SC(=S)N(CC3CCCO3)C2=O)c2ccccc21 (stereo unspecified)	/	/	-33.2%	?	/	/
CC(C)(C)c1ccc(C(=O)N2CCC2(C)C(=O)Nc2cnc3ccccc3c2)cc1 (stereo unspecified)	/	-3.6%	/	/	/	/
CNC(=S)Nc1cccc(S(=O)(=O)NC2=NCCC2)c1	-1.1%	-2.2%	/	50.1µM*	23.4%	-7.7%
COc1ccc(C(=O)NCC(c2ccco2)S(=O)(=O)c2ccc(F)cc2)cc1 (stereo unspecified)	-6.8%	/	-1.8%	4.3%[59 µM]	-9.0%	4.2%
CCOC(=O)c1c(C)nsc1NC(=O)c1ccco1	0.0%	-1.7%	0.1%	23.7%	38.3%	15.0%
COc1ccc(NC(=S)N(CCc2c(C)[nH]c3ccccc23)Cc2cccnc2)cc1	?	-13.0%	35.5µM*	70.8µM*	-15.6%	-13.5%
O=S(=O)(Nc1nc2ccccc2nc1Cl)c1ccccc1C(F)(F)F	-12.3%	-3.5%	-8.0%	70.8µM*	14.7%	-4.9%

Screens (PubChem)
